High-throughput results (PubChem BioAssay)
Rows were chosen to be rich in hits. Some 15% of all compounds tested hit in one or more screens of this group.
Pf growth 48h: Primary qHTS for delayed death inhibitors of the malarial parasite plastid, 48 hour incubation; Potency, µM (series often up to 28.7 µM), inactives show top-dose activity change, negative = inhibition, most hits filed as inhibitors; 310,000 compounds, 5.9% hits; AID 504832, 2011; P. falciparum luciferase growth in erythrocytes, 48 h; note: potency is the fitted concentration of half-maximal effect; % is set by controls: 0 for no effect and ±100 for the full control effect
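First compound was added to culture medium, then infected red cells at 0.1% parasitemia and 2% hematocrit (final). After incubation at 37 C under 5% CO2, luciferase detection reagent was dispensed and light output recorded.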
HCMV antiviral: qHTS Assay for inhibitors of the human cytomegalovirus (HCMV). AID 1259415, 2018. HFF cells, HCMV-luciferase reporter, 72 h; hits give low values. 410,000 compounds, 4.5% hits. activity change, negative = inhibition, % at 57.5 µM; in the data active = activity change below about -60%; inconclusive = no clear call, values can overlap the other calls; inactive = above about -39%; note: % is set by controls: 0 for no effect and ±100 for the full control effect
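Two-dose cell screen: HFF monolayers treated with compounds and infected with luciferase-expressing HCMV at 1 PFU/cell, 72 h at 37C, then lysed for luciferase measurement.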
Pf growth 96h: Primary qHTS for delayed death inhibitors of the malarial parasite plastid, 96 hour incubation. P. falciparum luciferase reporter growth, 96 h. Potency, µM (doses to about 28.7 µM), inactives show at the highest dose activity change, negative = inhibition, most hits filed as inhibitors. 320,000 compounds, 6.9% hits. AID 504834, 2011; note: potency is the fitted concentration of half-maximal effect; % is set by controls: 0 for no effect and ±100 for the full control effect
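Compounds incubated with erythrocytes infected by luciferase-expressing P. falciparum (2% hematocrit, 0.05% parasitemia final) for 96 hours, 37 C in 5% CO2. Growth inhibition scored as decreased luciferase luminescence.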
HCV inh: qHTS Assay for Inhibitors of Hepatitis C Virus (HCV). AID 651820, 2012. Potency, µM (titrated, usually from 41.8 µM), for inactives: at the highest dose activity change, negative = inhibition, most hits filed as inhibitors. Huh7.5.1 HCVcc-Cre infection, luciferase reporter, 44 h. 340,000 compounds, 3.4% hits; note: potency is the fitted concentration of half-maximal effect; % is set by controls: 0 for no effect and ±100 for the full control effect
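After 44 h co-culture of compound, cells and HCVcc-Cre (~0.5 moi), substrate is added for 15 min at room temperature and luciferase measured over 15 sec. Cells were seeded at 1,000/well and pre-cultured 4 h.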
Sm TGR block: qHTS Assay for the Inhibitors of Schistosoma Mansoni Peroxiredoxins; Schistosoma mansoni thioredoxin glutathione reductase (TGR), Q962Y6; purified TGR, DTNB reduction, TNB absorbance 405 nm; Potency, µM (doses to about 114 µM), for the others: top-dose activity change, negative = inhibition, usual class: inhibitors; 360,000 compounds, 3% hits; AID 485364, 2010; note: potency is the fitted concentration of half-maximal effect; % is set by controls: 0 for no effect and ±100 for the full control effect; nearly all actives have a fitted effect of over 60% in size
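Kinetic colorimetric format: TGR-catalysed, NADPH-driven DTNB reduction monitored via TNB absorbance. Enzyme dispensed at 20 nM; compound exposure 15 min at room temperature before reaction start.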
SARS PLpro yeast: qHTS of Yeast-based Assay for SARS-CoV PLP; S. cerevisiae expressing SARS-CoV PLpro, growth rescue; Potency, µM (series often up to 32.9 µM), inactives show at the top dose activity, positive = growth rescue, hits mostly activators; 330,000 compounds, 0.19% hits; AID 485353, 2010; calls by dose curve; note: potency is the fitted concentration of half-maximal effect; 0% is about no effect; nearly all actives have a fitted effect of over 55% in size
Active calls of the source: *. Unless noted, calls come from the whole dose curve; as a rule, active = well fitted curve in the direction sought with a large enough effect; inconclusive = small, poorly fitted or top-dose-only effect, or another doubt; inactive = no such curve, though single readings can be large; an effect the other way counts as inactive or inconclusive.

Screening CCn1c(NCCO)nc2c(c1=O)C(C)(CC)Cc1ccccc1-2 (centres undefined) returned Pf growth 48h -6.7%, HCMV antiviral -21.3, Pf growth 96h inconclusive, HCV inh -3.8%, Sm TGR block 0.0% and SARS PLpro yeast 0.3%.
Screening CCc1nc(-c2ccc(C)c(S(=O)(=O)N3CCN(c4ccc(C(C)=O)cc4)CC3)c2)no1 returned HCMV antiviral -22.4 and Sm TGR block 0.5%.
CC[C@H](C)[C@H]1CNC(=S)N1CC1CCN(CCC(C)C)CC1 was read as HCMV antiviral 11.0.
For O=S1(=O)NC(CC2=CCCCC2)C2CCCCC2O1 (centres undefined) the results were Pf growth 48h 6.6%, HCMV antiviral 35.9, Pf growth 96h -4.2%, HCV inh 7.2%, Sm TGR block -4.9% and SARS PLpro yeast -9.7%.
For COc1cccc(N2CCN(CC(=O)Nc3ccccc3C(=O)NCc3ccccc3)CC2)c1 the results were Pf growth 48h 9.28µM*, HCMV antiviral -23.6, Pf growth 96h inconclusive, HCV inh inconclusive, Sm TGR block -4.7% and SARS PLpro yeast -1.5%.
CCOc1ccc(N2C(=O)CC(N(C)Cc3ccccc3)C2=O)cc1 (centres undefined) was read as Pf growth 48h -9.1%, HCMV antiviral inconclusive, Pf growth 96h 8.7%, HCV inh 19.4%, Sm TGR block 31.6µM* and SARS PLpro yeast -125.8%.
`CCc1cc(SC#N)cc(C)c1N` gave Pf growth 48h 8.28µM*, HCMV antiviral -12.6, Pf growth 96h 3.29µM*, HCV inh -6.3%, Sm TGR block 5.8% and SARS PLpro yeast 0.0%.
For O=[N+]([O-])c1cccc(-c2ccc(C(=S)N3CCOCC3)o2)c1 the results were Pf growth 48h 186.1%, HCMV antiviral 36.7, Pf growth 96h inconclusive, HCV inh -29.8% and SARS PLpro yeast 0.3%.
`C#CCNC(=O)C[C@@H]1C[C@@]2(C(=O)OC)CC(C)(C)CC=C2N(Cc2ccccc2)C1=O` gave HCMV antiviral -15.8.
Cc1cccc(N(C(=O)c2sc(C)nc2C)C(C(=O)NCc2ccco2)c2ccccc2)c1 (centres undefined) was read as Pf growth 48h inconclusive, HCMV antiviral 2.7, Pf growth 96h inconclusive, HCV inh -14.1%, Sm TGR block -1.2% and SARS PLpro yeast 3.9%.
For Cc1oc2ncnc(N3CCOCC3)c2c1C(=O)NCc1ccccc1 the results were HCMV antiviral 9.3 and Sm TGR block 4.2%.
Screening CCCN(C(=O)COC(=O)CNC(=O)c1ccc2ccccc2c1)c1c(N)n(Cc2ccccc2)c(=O)[nH]c1=O returned Pf growth 48h 27.7%, HCMV antiviral -11.5, Pf growth 96h 29.8%, HCV inh 1.8%, Sm TGR block -17.0% and SARS PLpro yeast -5.1%.
For COc1cc2cc(CCCOC(=O)c3ccco3)oc(=O)c2cc1OC the results were Pf growth 48h 45.3%, HCMV antiviral 3.8, Pf growth 96h 43.6%, HCV inh -8.5%, Sm TGR block 50.1µM* and SARS PLpro yeast -8.4%.
`O=C(Nc1nc2ccc(F)cc2s1)c1nc(S(=O)(=O)Cc2ccccc2)ncc1Cl` gave HCMV antiviral -106.8* and Sm TGR block inconclusive.
`O=C(OCN1C(=O)c2ccccc2C1=O)C1CCCCC1` gave Pf growth 48h 43.4%, HCMV antiviral -29.0, Pf growth 96h 10.1%, HCV inh 13.1%, Sm TGR block -16.1% and SARS PLpro yeast -2.1%.
O=C(CCCn1c(=O)c2ccccc2n(Cc2ccccc2)c1=O)NCc1ccco1 was read as HCMV antiviral -22.8, Pf growth 96h 71.8%, HCV inh -20.5%, Sm TGR block 12.9% and SARS PLpro yeast 16.8%.
